# The supplement of paper PMC13380429
# Where a name gives a salt, the structure may show the parent alone.
# Columns and labels:
# [1] = test system: Vero E6 infected with SARS-CoV-2; assay: morphology score (similarity to uninfected cells); higher = more like uninfected cells; conditions: 24 h
# [2] = test system: Vero E6 infected with SARS-CoV-2; assay: SARS-CoV-2 infection rate relative to infected DMSO; higher = more infection, active = 60 or less; conditions: 24 h
SMILES,morphology score [1],SARS-CoV-2 infection rate [2]
CCCC[C@]1(CC)CS(=O)(=O)c2cc(CNC(CC(=O)O)CC(=O)O)c(OC)cc2[C@@H](c2ccccc2)N1 (10 µM),0.0912,90.5% (inactive)
Oc1cc(O)c(Cl)cn1 [gimeracil] (10 µM),0.103,107% (inactive)
C[C@@H]1COCCN1c1cc(=O)n2c(n1)N(Cc1cncc(Cl)c1)[C@H](C(F)(F)F)CC2 (0.833333 µM),0.55,70% (inactive)
C[C@H](c1ccc(F)cc1CCCC(=O)O)N(c1cc(F)ccc1F)S(=O)(=O)c1ccc(Cl)cc1 (10 µM),0.0279,112% (inactive)
Cn1c(=O)c2c(ncn2CCO)n(C)c1=O [etofylline] (10 µM),0.0956,104% (inactive)
O=S(=O)(NCC1CC1)c1ccc(Nc2nccc(N3CCCc4cc(O)ccc43)n2)cc1 [pyrintegrin] (0.833333 µM),0.71,60.5% (inactive)
COc1ccc2c(C(=S)N(C)CC(=O)O)cccc2c1C(F)(F)F [tolrestat] (10 µM),-0.0111,108% (inactive)
CNCCc1cnc[nH]1 [N-alpha-methylhistamine-dihydrochloride] (10 µM),-0.0409,110% (inactive)
C1=C2CCCN[C@H]2[C@@H]2C[C@H]1[C@H]1CCCCN1C2 [aloperine] (10 µM),0.199,102% (inactive)
O=C1NCCN1CCN1CCC(c2cn(-c3ccc(F)cc3)c3ccc(Cl)cc23)CC1 [sertindole] (0.833333 µM),-0.0791,106% (inactive)
CCOC(CN1CCN(CC(C)C(=O)c2ccccc2)CC1)c1ccccc1 (stereo unspecified) [eprazinone] (10 µM),0.35,96% (inactive)
O=C(Nc1ccc([N+](=O)[O-])cc1Cl)c1cc(Cl)ccc1O [niclosamide] (0.833333 µM),0.0975,97% (inactive)
O=C(Oc1ccc([N+](=O)[O-])cc1)N1CCC(C(O)(c2ccc3c(c2)OCO3)c2ccc3c(c2)OCO3)CC1 (10 µM),0.0091,103% (inactive)
N#C/C(=C\c1ccc(O)c(O)c1)C(=O)NCCCc1ccccc1 (0.833333 µM),-0.0747,119% (inactive)
Cc1ccc(/C=N/NC(=O)c2ccccc2Oc2ccccc2)o1 (10 µM),0.268,82.5% (inactive)
O=C1C(O)=C([C@H]2CC[C@H](c3ccc(Cl)cc3)CC2)C(=O)c2ccccc21 [atovaquone] (0.833333 µM),0.028,106% (inactive)
c1ccc(C2CC2)c(OCC2=NCCN2)c1 [cirazoline] (10 µM),0.0206,102% (inactive)
CCN(CC)C(=S)S [ditiocarb-sodium-trihydrate] (10 µM),0.761,11% (active)
COCC1(CO)C(=O)C2CCN1CC2 (stereo unspecified) (10 µM),0.212,80.5% (inactive)
O=C(Nc1ccccc1)N1CCN(c2nc(-c3ccccc3)ns2)CC1 (10 µM),-0.272,112% (inactive)
CCc1ccccc1OC[C@@H](O)CN[C@H]1CCCc2ccccc21 (10 µM),0.0335,93% (inactive)

SMILES,morphology score [1],SARS-CoV-2 infection rate [2]
CCC(CC)COC(=O)[C@H](C)N[P@](=O)(OC[C@H]1O[C@@](C#N)(c2ccc3c(N)ncnn23)[C@H](O)[C@@H]1O)Oc1ccccc1 [Remdesivir] (10 µM),0.761,26% (active)
O=[N+]([O-])c1ncc[nH]1 [azomycin-(2-nitroimidazole)] (10 µM),-0.138,105% (inactive)
O=C1CN2Cc3c(ccc(Cl)c3Cl)N=C2N1 [anagrelide] (10 µM),0.142,112% (inactive)
CC1(C)O[C@@H]2C[C@H]3[C@@H]4CCC5=CC(=O)CC[C@]5(C)[C@@]4(F)[C@@H](O)C[C@]3(C)[C@]2(C(=O)CCl)O1 [halcinonide] (10 µM),0.157,106% (inactive)
Cc1ccc(-n2nc(C(C)(C)C)cc2NC(=O)NCc2cc(F)ccc2Oc2ccc3c(cnn3CCO)c2)cc1 [pexmetinib] (0.833333 µM),0.226,105% (inactive)
Cc1c(C)c2c(c(C)c1O)CCC(C)(C)O2 (10 µM),-0.0795,116% (inactive)
CS(=O)(=O)c1ccc(Cn2c3c(c4cc(F)cc(F)c42)CCCC3CC(=O)O)cc1 (stereo unspecified) (10 µM),0.144,90% (inactive)
O=C1NC(=O)/C(=C/c2ccc(-c3ccc(F)cc3O)o2)S1 (10 µM),0.146,108% (inactive)
NC[C@H]1O[C@H](O[C@H]2[C@H](O)[C@@H](O[C@H]3O[C@H](CO)[C@@H](O)[C@H](N)[C@H]3O)[C@H](N)C[C@@H]2N)[C@H](O)[C@@H](O)[C@@H]1O [kanamycin] (10 µM),0.227,100% (inactive)
NCC(=O)CCC(=O)O [5-aminolevulinic-acid] (10 µM),0.0459,113% (inactive)
O=C(O[C@H]1CN2CCC1CC2)N(Cc1cc(F)c(F)c(F)c1)c1cccc(F)c1 [tarafenacin] (10 µM),0.371,74% (inactive)
CN1[C@@H]2CC[C@H]1C[C@@H](OC(=O)[C@H](CO)c1ccccc1)C2 [hyoscyamine] (10 µM),0.139,90.5% (inactive)
Cc1cc(NC(=O)C2=C(O)c3ccccc3S(=O)(=O)N2C)no1 [isoxicam] (10 µM),-0.111,108% (inactive)
CCN(CC)CCOc1ccc(Nc2ncc3cc(-c4c(Cl)cccc4Cl)c(=O)n(C)c3n2)cc1 (10 µM),-0.126,123% (inactive)
O=c1[nH]c2ccccc2n1CCCN1CCN(C(c2ccccc2)c2ccccc2)CC1 [oxatomide] (10 µM),-0.0451,106% (inactive)
CC1CCN(CCCC(=O)c2ccc(F)cc2)CC1 [melperone] (10 µM),0.389,80.5% (inactive)
COc1ccc(S(=O)(=O)Nc2nc(-c3cccc([N+](=O)[O-])c3)cs2)cc1OC (10 µM),-0.00369,107% (inactive)
CCOC(=O)[C@H](CCc1ccccc1)N[C@@H](C)C(=O)N1CCC[C@H]1C(=O)O [enalapril] (10 µM),0.198,96.5% (inactive)
COc1cccc(OC)c1C(=O)N[C@@H]1C(=O)N2[C@@H]1SC(C)(C)[C@@H]2C(=O)O [methicillin] (10 µM),-0.0574,112% (inactive)
O=C(O)CSc1nnc(Br)n1-c1ccc(C2CC2)c2ccccc12 [lesinurad] (10 µM),0.0859,95% (inactive)
Sc1ncnc2nc[nH]c12 [mercaptopurine] (0.833333 µM),0.0241,108% (inactive)

SMILES,morphology score [1],SARS-CoV-2 infection rate [2]
OCc1cc(C(O)CNCCCCCCOCCCCc2ccccc2)ccc1O (stereo unspecified) [salmeterol] (10 µM),0.465,54.5% (active)
N=C(N)NN=C1C=CC(=NNC(N)=S)C=C1 [ambazone] (10 µM),0.129,104% (inactive)
O=C(Nc1cccnn1)N1CCC(=Cc2cccc(Oc3ccc(C(F)(F)F)cn3)c2)CC1 (10 µM),0.00817,104% (inactive)
Cc1ccsc1C(=CCCN1CCC[C@@H](C(=O)O)C1)c1sccc1C [tiagabine] (10 µM),0.0772,109% (inactive)
S=C=Nc1ccc(N=C=S)cc1 [bitoscanate] (10 µM),-0.0255,106% (inactive)
CC1=C(CC(=O)O)c2cc(F)ccc2/C1=C\c1ccc([S+](C)[O-])cc1 (stereo unspecified) [sulindac] (10 µM),0.0804,104% (inactive)
NCCCCCC(=O)O [aminocaproic-acid] (10 µM),0.136,89.5% (inactive)
C/C(=N\NC(=S)N1CCC1)c1ccccn1 (0.833333 µM),0.0268,114% (inactive)
CC(=O)OC[C@H]1O[C@@H]([S-])[C@H](OC(C)=O)[C@@H](OC(C)=O)[C@@H]1OC(C)=O.CCP(CC)CC.[Au+] [auranofin] (0.833333 µM),0.3,79% (inactive)
O=C(O)Cn1c2c(c3cc(F)ccc31)CN(C(=O)c1cccc3ccccc13)CC2 [setipiprant] (10 µM),-0.161,108% (inactive)
CCS(=O)(=O)c1cccc(-c2cc(C(=O)NC3CCN(C)CC3)c(C)c3[nH]c4ncc(C)cc4c23)c1 (0.833333 µM),0.14,105% (inactive)
N[C@@H]1CCCN(c2c(/C=C3\SC(=O)NC3=O)cccc2-c2ccccc2)C1 (10 µM),-0.0825,110% (inactive)
N#Cc1ccc(-c2ccc(S(=O)(=O)Nc3cccc(N)n3)cc2)cc1 (10 µM),-0.0328,120% (inactive)
CCCCCN(C)CCC(O)(P(=O)(O)O)P(=O)(O)O [ibandronate] (10 µM),-0.0259,111% (inactive)
NC(=O)CCCCn1ccc(/N=C(\N)NCC(F)(F)F)n1 (10 µM),0.00958,100% (inactive)
Cc1ccc(Sc2cncc3sc(C(N)=O)cc23)cc1 (10 µM),-0.153,114% (inactive)
CO[C@@]1(NC(=O)CSCC#N)C(=O)N2C(C(=O)O)=C(CSc3nnnn3C)CS[C@@H]21 [cefmetazole] (10 µM),0.148,98.5% (inactive)
CCC(=O)O[C@@H](O[P@@](=O)(CCCCc1ccccc1)CC(=O)N1C[C@H](C2CCCCC2)C[C@H]1C(=O)O)C(C)C [fosinopril] (10 µM),-0.0286,104% (inactive)
Cc1cc(Cl)ccc1OCCCC(=O)NO [droxinostat] (10 µM),0.199,90% (inactive)
CCCS(=O)(=O)Nc1ccc(F)c(C(=O)c2c[nH]c3ncc(Cl)cc23)c1F (10 µM),-0.0271,114% (inactive)
COc1cc(/C=C(\C#N)C(N)=O)cc(CSc2nc3ccccc3s2)c1O [tyrphostin-AG-825] (10 µM),-0.108,108% (inactive)
